Source: PubChem BioAssay (National Center for Advancing Translational Sciences (NCATS))
Rows were chosen to be rich in hits. Some 2.5% of all compounds tested hit in one or more screens of this group.
Cruzain noTriton – blocks cruzain activity in detergent-free assay. P25779. purified cruzain, Z-FR-AMC fluorescence, no detergent. Potency, µM, hits mostly inhibitors. hit rate 2.3% among 200,000; note: nearly all actives have a fitted effect of over 40% in size
Target sequence (P25779 123-467 limits assumed): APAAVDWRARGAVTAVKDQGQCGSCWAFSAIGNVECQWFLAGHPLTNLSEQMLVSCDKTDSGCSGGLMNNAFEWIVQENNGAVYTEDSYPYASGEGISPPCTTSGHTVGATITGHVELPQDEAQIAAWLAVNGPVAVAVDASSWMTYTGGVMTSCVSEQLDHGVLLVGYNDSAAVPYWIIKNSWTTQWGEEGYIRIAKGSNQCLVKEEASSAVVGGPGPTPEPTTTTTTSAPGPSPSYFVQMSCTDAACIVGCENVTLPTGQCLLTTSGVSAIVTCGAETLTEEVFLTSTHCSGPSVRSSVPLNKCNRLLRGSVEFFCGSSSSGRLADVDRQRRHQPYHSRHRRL
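Detergent-free condition (0.00005% Triton X-100) in acetate buffer pH 5.5 with DTT. 1.5 nM enzyme and compound were pre-mixed 15 min, then 2 uM Z-FR-AMC substrate added; reaction progress from fluorescence change between first and third reads (60 s).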
Cruzain Triton – blocks cruzain activity in presence of Triton detergent | P25779 | purified cruzain, Z-FR-AMC fluorescence, 0.01% Triton | Potency, µM, hits mostly inhibitors | hit rate 0.43% among 200,000 | AID 1478; note: nearly all actives have a fitted effect of over 40% in size
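Enzyme 1.5 nM, Z-FR-AMC 2 uM, NaOAc 100 mM pH 5.5, DTT 5 mM, Triton X-100 0.01%; 15 min RT compound preincubation; kinetic ex360/em450, 60 s delta.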
Of the large screens only hits and unclear results are named; the others gave an inactive call; ! = not active in a repeat. Calls come from the whole dose curve; as a rule, active = well fitted curve in the direction sought with a large enough effect; inconclusive = small, poorly fitted or top-dose-only effect, or another doubt; inactive = no such curve, though single readings can be large; an effect the other way counts as inactive or inconclusive.

Cc1ccc(S(=O)(=O)c2nc(S(=O)(=O)c3ccc(C)cc3)c(NCCCOC(C)C)s2)cc1	none
COc1ccc(C(=O)c2sc3nc(-c4ccccc4)ccc3c2N)cc1OC	none
CC(/C=C1\SC(=O)N(CC(=O)Nc2cccc(O)c2)C1=O)=C\c1ccccc1	none
CCOC(=O)c1sc(NC(=O)C(OC(C)=O)c2ccccc2)nc1C (stereo unspecified)	none
N#Cc1c(NC(=O)c2ccc(-c3ccccc3[N+](=O)[O-])o2)sc2c1CCCC2	Cruzain noTriton inconclusive
Cc1cccc(-c2nc(SCCCOc3ccc(Cl)c(C)c3)n3[nH]c(=O)cc3n2)c1	none
CCCCN(CC)C(=O)CSc1nc2n[nH]c(C)c2c(=N)n1-c1cccc(Cl)c1	Cruzain noTriton inconclusive
CC1(C)Cc2c(C#N)c(NCCN3CCOCC3)nc(-c3ccco3)c2CO1	none
COc1ccccc1[C@@H]1C(c2ccc(F)cc2)=NN(c2ccccc2)[C@H]1C(=O)N1CCOC1=O	Cruzain noTriton inconclusive
Cn1c(O)c(N=NC(=O)c2cc(-c3cccs3)nc3ccccc23)c2ccccc21	Cruzain noTriton 10µM
O[C@@H](c1cc(C(F)(F)F)nc2c(Cl)cc(Cl)cc12)C1CCCCN1 (stereo partly specified)	none
Cc1cccc2sc(NC(=O)C3CCN(S(=O)(=O)c4cc([N+](=O)[O-])ccc4Cl)CC3)nc12	Cruzain noTriton 20µM
COc1ccccc1C(=O)NC(=Nc1nc2ccccc2o1)NC(=O)c1ccccc1OC	Cruzain noTriton inconclusive
O=S(=O)(Nc1ccc(N2CCOCC2)cc1)c1ccc2ccccc2c1	none
O=C(NCc1ccccc1)c1ccc2c(c1)N(Cc1cccc(Cl)c1)C(=O)c1ccccc1S2(=O)=O	Cruzain noTriton inconclusive
CCCCOC(=O)c1ccc(NC(=O)c2ccc3c(c2)CCN3S(=O)(=O)c2ccccc2)cc1	Cruzain noTriton 13µM
COc1cccc(-c2ccc3c(N)c(C(=O)c4ccc(Br)cc4)sc3n2)c1	Cruzain noTriton 7.9µM
COc1ccc(-c2csc(C3=C(O)CN(Cc4ccc(Cl)cc4)C3=N)n2)cc1OC	none
O=C(CSc1nc2ccccc2[nH]1)Nc1ccc(F)c(F)c1	Cruzain noTriton 25.1µM
Cc1nn(-c2ccccc2)c2c1N(CCCC(=O)NCc1ccc(OC(C)C)cc1)C(=O)CS2	Cruzain noTriton inconclusive
CCOC(=O)c1cccc(NC(=O)c2ccc3snnc3c2)c1	none
O=C(c1ccc2c(c1)N(Cc1ccc(Cl)cc1)C(=O)c1ccccc1S2(=O)=O)N1CCCCCC1	none
O=C(NN1C(=O)c2cc(Br)ccc2NC1c1cc(Br)cc(Br)c1O)c1ccncc1 (stereo unspecified)	Cruzain noTriton 10µM
Cc1cc(N)c2ccccc2[n+]1CCCCCCCCCC[n+]1c(C)cc(N)c2ccccc21	Cruzain noTriton inconclusive, Cruzain Triton 13µM!
COc1cc(/C=C(\C#N)C(N)=O)cc(CSc2nc3ccccc3s2)c1O	none
c1ccc(-c2ccc(Oc3cc(N4CCOCC4)nc(-c4ccccc4)n3)cc2)cc1	Cruzain noTriton 10µM
COc1ccc(-c2csc3nc(-c4cccnc4)nc(Cl)c23)cc1OC	Cruzain Triton 13µM
Oc1ccc(C=Nc2ccc3ncccc3c2)c(O)c1	Cruzain noTriton 15.8µM
Cc1ccc(C(=O)Oc2cc(-c3ccc4c(c3)OCO4)cc(=O)c3c(C)oc(C)c23)cc1	Cruzain noTriton inconclusive
O=C(c1ccc([N+](=O)[O-])cc1)N1c2ncnn2C2(CCCCC2)[C@@H]2CCCC[C@@H]21	none
CCOc1ccc2c(c1)-c1c(ssc1=S)C(C)(C)N2C(=O)CSC1=NCCS1	Cruzain noTriton 16µM
COc1cccc(Nc2nc(-c3cccc(N4C(=O)c5ccccc5C4=O)c3)cs2)c1	Cruzain noTriton 7.9µM
O=C(NC(C(=O)N/N=C/c1c2ccccc2cc2ccccc12)c1n[nH]c(=O)c2ccccc12)c1ccccc1 (stereo unspecified)	Cruzain noTriton 13µM
O=C(NCc1ccc(F)cc1)c1cc2c(s1)-c1ccccc1SC2	Cruzain noTriton inconclusive
Cc1ccc(NS(=O)(=O)c2ccc3[nH]c4c(c3c2)CCCCCC4)cc1	none
CCOc1ccc(S(=O)(=O)Nc2ccc3c(c2)c(C(C)=O)c(C)n3S(=O)(=O)c2ccc(OCC)cc2)cc1	Cruzain noTriton inconclusive
Cc1ccc(-c2nnn(CC(=O)NCC3CC3)n2)o1	none
CCOc1ccccc1NC(=O)C1CCN(S(=O)(=O)c2ccc3[nH]c(=O)oc3c2)CC1	none
COc1ccc(Cn2c(O)c(C=Nc3ccccc3)c3ccccc3c2=O)cc1	Cruzain noTriton inconclusive
CC(C)(C)C(=O)Oc1cc(N)n(S(=O)(=O)c2ccc(F)cc2)n1	none
Cc1cccc(N2CCN(C(=O)c3nn(C)c4c3CSc3ccccc3-4)CC2C)c1 (stereo unspecified)	none
Cc1ccc(/C=C(\C#N)c2nn(-c3ccccc3)c(N)c2C#N)cc1	none
COc1ccc(-c2cc3nc(C)c(CCC(=O)N4CCN(c5cccc(Cl)c5)CC4)c(C)n3n2)c(OC)c1	none
CN(Cc1ccccc1)c1ccc(-c2nc(-c3ccccn3)no2)cc1[N+](=O)[O-]	none
O=S(=O)(c1ccc(-c2csc(Nc3ccc(Br)cc3)n2)cc1)N1CCCC1	Cruzain noTriton 32µM
O=C(CN(c1cccc(C(F)(F)F)c1)S(=O)(=O)c1ccc(Cl)c([N+](=O)[O-])c1)NCc1ccccc1Cl	Cruzain noTriton 25µM
Cc1nnc(SCc2nc(-c3ccc(Cl)cc3)no2)n1-c1ccc(F)cc1	Cruzain noTriton inconclusive
COc1ccc(N2CCN(Cc3cc(=O)oc4cc(-c5ccccc5)c(O)cc34)CC2)cc1	Cruzain noTriton inconclusive
O=C(NC(=S)Nc1ccccc1N1CCOCC1)c1sc2ccccc2c1Cl	Cruzain noTriton 10µM
CN1CCN(C2=C(Cl)C(=O)N(c3ccc(Cl)c(Cl)c3)C2=O)CC1	Cruzain noTriton 2.51µM, Cruzain Triton 2.82µM
CCOc1ccc2nc(N3CCN(C(=O)c4ccco4)CC3)sc2c1	none
COc1ccc(N2C(=O)/C(=C/c3ccc([N+](=O)[O-])cc3)C=C2c2ccccc2)cc1	Cruzain noTriton 16µM
CC(C)(C)c1ccc(C(=O)OC/C(O)=C(\C#N)c2nc3ccccc3s2)cc1	Cruzain noTriton 25.1µM
CCc1c(C)c2ccc(O)c(CN3CCN(c4ccccc4)CC3)c2oc1=O	none
COc1ccccc1NC(=O)c1c(Nc2ccccc2C)sc(C(=O)Nc2cccc(Cl)c2)c1N	Cruzain noTriton 3.2µM
CCOc1cc(/C=C/c2cc(C(=O)O)c3ccccc3n2)ccc1O	none
Cc1ccc(N2C(=O)C(Cl)=C(N3CCOCC3)C2=O)cc1Cl	Cruzain noTriton 7.94µM, Cruzain Triton 7.08µM
Cc1cc2nc(-c3ccc(SCC(=O)Nc4ccc(S(=O)(=O)N5CCCC5)cc4)nc3)[nH]c2cc1C	Cruzain noTriton inconclusive
COC(=O)COc1cccc(NC(=O)c2ccc(C)cc2)c1	none
CCc1ccccc1N(CC)C(=O)c1cc2c(s1)-c1ccccc1SC2	none
Cc1ccc(Cl)cc1N1CCN(C(=O)c2ccc(C)c(-n3c(C)nc4cccnc43)c2)CC1	Cruzain noTriton inconclusive
Cc1cccc(OCCCSc2nc(-c3ccc(C(C)(C)C)cc3)nc3cc(=O)[nH]n23)c1C	Cruzain noTriton 10µM
COc1ccccc1[C@@H]1C(c2cccc(C)c2)=NN(c2ccccc2)[C@H]1C(=O)N1CCOC1=O	Cruzain noTriton 16µM
CC1CCCC(C)N1C(=O)CSc1nnc(NC(=O)Cc2cccs2)s1 (stereo unspecified)	none
CCCCc1ccc(NC(=O)c2ccc3c(c2)CCN3S(=O)(=O)c2ccccc2)cc1	Cruzain noTriton inconclusive
COc1ccc(NC(=O)CCS(=O)(=O)c2nc(-c3cccs3)cc(C(F)(F)F)n2)cc1OC	none
COc1ccc(Cl)c2sc(NC(=O)c3ccc(S(=O)(=O)N4CCOCC4)cc3)nc12	none
COc1ccccc1CNC(=O)c1ccc2c(c1)N(Cc1cccc(Cl)c1)C(=O)c1ccccc1S2(=O)=O	Cruzain noTriton inconclusive
CC(C)c1ccc2c(c1)NC(c1ccncc1)=NC(c1cccs1)=N2	none
O=C(c1cc2sccc2n1Cc1ccccc1)N1CCCc2ccccc21	Cruzain noTriton 20µM
